Bioassay records from PubChem BioAssay.
The list is not random: actives were taken first. Their share in the collection is about 12%.
JMJD2A Tudor: qHTS Assay for Inhibitors of JMJD2A-Tudor Domain. Lysine-specific demethylase 4A (Homo sapiens), O75164. AlphaScreen JMJD2A-Tudor / H3K4me3 peptide binding. Potency, µM (doses to about 114 µM), for inactives: at the highest dose activity change, negative = inhibition, most hits filed as inhibitors. 390,000 compounds, 4.4% hits; note: % is set by controls: 0 for no effect and ±100 for the full control effect; nearly all actives have a fitted effect of over 50% in size
HP1b binding inh: HTS for Inhibitors of HP1-beta Chromodomain Interactions with Methylated Histone Tails | AlphaScreen HP1-beta / biotin-H3K9me3 peptide binding | Potency, µM (highest dose often 114 µM), inactives show at the top dose activity change, negative = inhibition, hits mostly inhibitors | 390,000 compounds, 0.56% hits; note: nearly all actives have a fitted effect of over 70% in size
Target sequence (P83916 whole entry, looked up): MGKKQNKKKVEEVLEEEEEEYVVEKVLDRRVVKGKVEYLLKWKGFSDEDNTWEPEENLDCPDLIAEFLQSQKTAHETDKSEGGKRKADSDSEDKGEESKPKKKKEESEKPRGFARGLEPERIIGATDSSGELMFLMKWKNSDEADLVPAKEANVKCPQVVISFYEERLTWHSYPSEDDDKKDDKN
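AlphaScreen: HP1-beta (50 nM) preformed 30 min with biotin-H3(1-18)K9me3 peptide (50 nM) in PBS pH 7.4, 0.01% Tween-20. Compound added for 30 min at RT, then streptavidin donor/nickel chelate acceptor beads (10 ug/mL) for 30 min.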
BAZ2B block: qHTS Assay for Inhibitors of BAZ2B. Bromodomain adjacent to zinc finger domain protein 2B (Homo sapiens), Q9UIF8. AlphaScreen BAZ2B-H3K14Ac peptide displacement. Potency, µM (doses to about 114 µM), inactives show at the highest dose activity change, negative = inhibition, most hits filed as inhibitors. 360,000 compounds, 4.4% hits; note: % is set by controls: 0 for no effect and ±100 for the full control effect; nearly all actives have a fitted effect of over 60% in size
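AlphaScreen luminescence quantifies BAZ2B engagement of H3K14Ac peptide; the protein and biotinylated peptide are both at 50 nM final, buffer PBS pH 7.4 with 0.01% Tween-20, all steps at room temperature.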
L3MBTL1 block: qHTS Assay for the Inhibitors of L3MBTL1; Potency, µM (top dose mostly 57.1 µM), for the others: at the top dose activity, negative = inhibition, most hits filed as inhibitors; 230,000 compounds, 0.66% hits; AlphaScreen L3MBTL1–H3K9me1 peptide binding; note: % is set by controls: 0 for no effect and ±100 for the full control effect; nearly all actives have a fitted effect of over 60% in size
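AlphaScreen assay: L3MBTL1 (50 nM final) was preincubated 30 min at room temperature with biotinylated H3(1-15)K9me1 peptide (75 nM final), then 30 min with library compounds; streptavidin donor and nickel chelate acceptor beads (10 ug/mL final) added, 30 min dark.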
G9a block: qHTS Assay for Inhibitors of Histone Lysine Methyltransferase G9a; Potency, µM (top dose mostly 102 µM), inactives show at the highest dose activity, negative = inhibition, most hits filed as inhibitors; 350,000 compounds, 8.8% hits; Histone-lysine N-methyltransferase EHMT2 (Homo sapiens), Q96KQ7; G9a H3K9 monomethylation, AlphaScreen, 2 h; note: % is set by controls: 0 for no effect and ±100 for the full control effect; nearly all actives have a fitted effect of over 75% in size
Target sequence (Q96KQ7 913-1193 limits assumed): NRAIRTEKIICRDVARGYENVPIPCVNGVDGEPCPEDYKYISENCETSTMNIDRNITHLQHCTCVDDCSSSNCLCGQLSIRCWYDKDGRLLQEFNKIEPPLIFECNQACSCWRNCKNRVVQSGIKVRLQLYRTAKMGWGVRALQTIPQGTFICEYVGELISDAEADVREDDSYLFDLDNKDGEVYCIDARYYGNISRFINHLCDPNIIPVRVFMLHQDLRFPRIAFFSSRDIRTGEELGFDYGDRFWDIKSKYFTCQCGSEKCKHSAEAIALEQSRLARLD
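Signal arises when biotinylated H3K9 peptide, once monomethylated, bridges streptavidin donor and antibody-captured acceptor beads. Enzyme at 20 nM was preincubated 15 min with test compounds; peptide 500 nM and SAM 20 uM then reacted for 2 h.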
Sfp inh: qHTS Assay for Inhibitors of Bacillus subtilis Sfp phosphopantetheinyl transferase (PPTase) | 4'-phosphopantetheinyl transferase ffp (Bacillus subtilis), Q9F4F7 | Biochemical Sfp PPTase activity, qHTS | Potency, µM, without a hit: largest response in the series, negative = inhibition, usual class: inhibitors | 310,000 compounds, 3.5% hits | AID 1490, 2009;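 note: the enzyme is Sfp with the accession as filed and its product quenches rhodamine fluorescence; 0% = enzyme reaction without inhibitor and -100% = no enzyme wells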
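Fluorescence-quenching assay with 15 nM Sfp, 5 uM rhodamine-CoA and 12.5 uM BHQ-2-labelled ybbR peptide in pH 7.6 Hepes/MgCl2 buffer. Enzyme was pre-incubated with compound for 15 min at room temperature. Rate was taken from the 30-min fluorescence change (525/598 nm).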
The depositor's hits bear a star; [ ] = remark or other dose. Calls come from the whole dose curve; as a rule, active = well fitted curve in the direction sought with a large enough effect; inconclusive = small, poorly fitted or top-dose-only effect, or another doubt; inactive = no such curve, though single readings can be large; an effect the other way counts as inactive or inconclusive. Potency is the fitted concentration of half-maximal effect.

What do the screens show for `c1csc(-c2nn3c(-c4ccncc4)nnc3s2)c1`?
BAZ2B block: 0%; L3MBTL1 block: 1%; G9a block: 12%; Sfp inh: 23%

How did COc1ccc(NC(=O)c2cc(C3CC3)nc3c2c(C)nn3-c2ccc(C)cc2)cc1OC do in these assays?
JMJD2A Tudor: -13%; HP1b binding inh: 58%; BAZ2B block: 20%[57.1 µM]; G9a block: -3%[59 µM]

How did CCCC(c1nnnn1CC1CCCO1)N1CCN(c2nc3ccccc3s2)CC1 (centres undefined) do in these assays?
JMJD2A Tudor: -3%; HP1b binding inh: 19%; BAZ2B block: -3%; L3MBTL1 block: -7%; G9a block: -24%[59 µM]; Sfp inh: -9%

Results for C[C@@H]1NC(=O)[C@H](CCC(N)=O)NC(=O)c2cc([N+](=O)[O-])cc(I)c2NCCC[C@@H](C(N)=O)NC1=O ?
JMJD2A Tudor: -15%; HP1b binding inh: 18%; BAZ2B block: -25%; L3MBTL1 block: 0%; G9a block: 50µM*; Sfp inh: -6%

How did Cc1ccc2cc(C(c3nnnn3C3CCCC3)N(Cc3cccnc3)Cc3ccco3)c(=O)[nH]c2c1 (centres undefined) do in these assays?
JMJD2A Tudor: inconclusive; HP1b binding inh: 17%; BAZ2B block: -37%; L3MBTL1 block: 29%[11.4 µM]; G9a block: 20µM*; Sfp inh: 10µM*

How did COc1cc(-c2nn3c(-c4cc(-c5ccccc5)n[nH]4)nnc3s2)cc(OC)c1OC do in these assays?
JMJD2A Tudor: -23%[57.1 µM]; HP1b binding inh: 1%[57 µM]

How did CC(C)(C)c1[nH]nc2c1C(c1ccco1)C(C#N)=C(N)O2 (centres undefined) do in these assays?
JMJD2A Tudor: 1%; HP1b binding inh: 23%; BAZ2B block: inconclusive; L3MBTL1 block: -9%; G9a block: inconclusive; Sfp inh: 14%

What do the screens show for `Cc1cc(NC(=O)CSc2ccccn2)no1`?
JMJD2A Tudor: -19%; HP1b binding inh: 34%; BAZ2B block: 0%; L3MBTL1 block: -15%; G9a block: 45µM*; Sfp inh: 8%

What do the screens show for `Cc1noc(C)c1S(=O)(=O)N1CCc2nc(COc3ccccc3)c3c(c2C1)CO[C@@H](C)C3`?
Sfp inh: 3%

How did NS(=O)(=O)c1ccc(NC(=O)C2Cc3ccccc3CN2C(=O)c2ccco2)cc1 (centres undefined) do in these assays?
JMJD2A Tudor: 40µM*; HP1b binding inh: inconclusive; BAZ2B block: 50µM*; G9a block: 50µM*; Sfp inh: -22%

Results for NC(=O)c1sc2nc(-c3cccs3)ccc2c1N ?
JMJD2A Tudor: -1%; HP1b binding inh: 45%; BAZ2B block: -21%; G9a block: 35µM*; Sfp inh: -13%

Results for COc1ccc(OC)c(-n2c(-c3cccc(S(=O)(=O)N(C)C)c3)n[nH]c2=S)c1 ?
JMJD2A Tudor: inconclusive; HP1b binding inh: -19%; L3MBTL1 block: 1%; G9a block: 2.5µM*; Sfp inh: -11%

Results for CCOC(=O)c1c(C)c(-c2ccccc2)n(CC(=O)Nc2cc(OC)cc(OC)c2)c1C ?
JMJD2A Tudor: -14%; HP1b binding inh: 25%; BAZ2B block: -14%; G9a block: -5%[59 µM]

Results for O=C(CCN1CCc2ccccc2CC1)c1ccc2c(c1)OCCO2 ?
JMJD2A Tudor: inconclusive; HP1b binding inh: -11%; BAZ2B block: -2%; G9a block: 2.2µM*; Sfp inh: 40µM*

What do the screens show for `O=C(NC1CCCC1)c1ccc(CSc2nc3cccnc3n2Cc2ccccc2F)cc1`?
JMJD2A Tudor: -20%; HP1b binding inh: 23%; BAZ2B block: -7%; G9a block: inconclusive

What do the screens show for `COCCCNc1nc2ccccc2nc1NS(=O)(=O)c1cccc(Cl)c1`?
JMJD2A Tudor: 2%; HP1b binding inh: 47%; BAZ2B block: 2%; G9a block: 7%[12.7 µM]; Sfp inh: 24%
